In PubChem BioAssay AID686979 (National Center for Advancing Translational Sciences (NCATS), 2013):
About 50,000 (12%) of roughly 420,000 compounds were called active. Inconclusive results (about 26%) are left out. Shown is part of a subset that was picked to be rich in actives. A call without a number means that no potency is given here. A number with no mark means an inactive call. The call rests on the fitted dose curve; in most records, active means well fitted inhibition curve with a large enough effect; inconclusive means small, poorly fitted or top-dose-only effect; inactive means flat fitted curve, though single readings scatter.

Test: qHTS for Inhibitors of human tyrosyl-DNA phosphodiesterase 1 (TDP1): qHTS in cells in presence of CPT; further: nearly all actives have a fitted effect of over 55% in size
Details: chicken DT40 Tdp1-/-;hTDP1 cells + 20 nM CPT, ATP luminescence, 48 h; series mostly up to 46.2 µM
Method in brief: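 Cell growth measured by CellTiter-Glo luminescence after a minimum 48 h, 37 C compound exposure with 20 nM CPT in Tdp1-knockout DT40 cells stably expressing hTDP1, seeded 400/well; qHTS titration format.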
Potency means the concentration at half of the fitted maximal effect.

Row | Structure (SMILES) | Potency | activity change, negative = growth inhibition
1 | Cc1ccc(C(=O)NC(=S)Nc2ccc(N3CCOCC3)cc2)cc1 | inactive | 
2 | O=C1CC[C@@H]2CC3(C[C@@H]4CCN1[C@H]24)Nc1cc([N+](=O)[O-])ccc1NC3=NC1CCCCC1 (stereo partly specified) | inactive | 
3 | COCCNc1ncnc2c1ncn2[C@H]1CN(CCN2CCOCC2)C[C@@H](CO)O1 | inactive | 
4 | Cc1cc(C(=O)Nc2nnc(C3CC3)s2)c(C)s1 | inactive | 
5 | CCOc1ccc(-c2n[nH]c3c2C(c2ccccc2OC)N(c2ccc(Br)cc2)C3=O)cc1 (stereo unspecified) | 16.4 µM (active) | 
6 | Cc1ccc(-n2ncc3c(N4CCC(C(N)=O)CC4)ncnc32)cc1 | inactive | 
7 | CCN1CCN(CCNC(=O)c2ccc3c(c2)NC(=O)/C(=C\c2cccc(Cl)c2)S3)CC1 | 23.1 µM (active) | 
8 | CC(=O)Nc1ccc(S(=O)(=O)N2CCN(CCCOc3cc(C)ccc3C)CC2)cc1 | 25.9 µM (active) | 
9 | COCCCNC(=O)Cc1ccc(-n2c(C)nc3cccnc32)cc1 | inactive | 
10 | CCCCN(C)CCNC(=O)C1CCCN(S(=O)(=O)c2cccc3nsnc23)C1 (stereo unspecified) | inactive | 
11 | COCCN1C2=C(COC(C)(C)C2)C(=S)NC1c1ccccc1 (stereo unspecified) | inactive | 
12 | Cc1ccc2[nH]c3c(=O)n(CC(=O)NCCc4ccc(Cl)cc4)ncc3c2c1 | inactive | 
13 | Cc1cccc(C(=O)NCc2nnc(SC(C)C(=O)Nc3nnc(C)s3)n2C)c1 (stereo unspecified) | inactive | 
14 | Cc1ccc(C)c(-c2nnc(NC(=O)CS(=O)(=O)c3ccccc3)o2)c1 | 11.6 µM (active) | 
15 | COc1cc(C(=O)NNC(=O)CN2C(=O)NC3(CCCC3)C2=O)cc(OC)c1OC | inactive | 
16 | CCCc1cc(=O)[nH]c(SCC(=O)Nc2sc3c(c2C#N)CCCC3)n1 | inactive | 
17 | CCOCCCn1c(SCC(=O)Nc2cc(OC)ccc2OC)nc2ccccc2c1=O | 13 µM (active) | 
18 | O=C(CN1Cc2ccccc2OC(c2ccccc2)C1)N1CCCCC1c1cccnc1 (stereo unspecified) |  | -0.761% [at 9.04 µM]
19 | CC(=O)Nc1cccc(NC(=O)CSc2nccn2Cc2ccc3c(c2)OCO3)c1 | inactive | 
20 | CNc1ccc(NC(C)=O)cc1[N+](=O)[O-] | inactive | 
21 | Cc1ccc(SCCC(=O)NC(C(C)C)C(C)C)cc1 | inactive | 
22 | Nc1ccc2c(c1)C(=Cc1cccnc1)c1ccccc1-2 | inactive | 
23 | Fc1ccc(COc2cccc(-c3n[nH]c(=S)o3)c2)cc1 | inactive | 
24 | Cc1cccc(S(=O)(=O)N(C)C[C@@H]2OCc3cnnn3CCCC(=O)N([C@H](C)CO)C[C@@H]2C)c1 | inactive | 
25 | CC(=NNC(=S)N1CCCCCC1)c1ccccn1 | 0.0092 µM (active) | 
26 | CCCC(=O)Nc1ccc(C(=O)N/N=C/c2ccc[nH]2)cc1 | inactive | 
